# Experimental data published in the supplement of paper PMC8728848.
# This excerpt belongs to a sample that is enriched for the strongest signals.
# B1: a L Fucosidase (Streptosporangium roseum), D2B1P1_STRRD (protein)
# chain: MRRKLLLVPAVGLLVIGSIFATQPVASADTPPVYEPTVESLNSHPVPQWFNDDKFGIFIHWGAYSVPAWGPRGSYAEWYGNYMNAGGSATNAHHKATYGQDFNYDAFLQQWKAEKFDPADWVKLFKDAGAKYFVLTSKHHEGMALWDSKSSGRDSVDLGPGRDLAKELFDAARKDEAKLKAGFYYSLYEWYNPAYTGRPATNPYTGAEIPYTGAPGGGDYVKDYMLPQMRELIDGYDPDIIWCDGQWEKPASYWNTAGVIADYYNKALNSGKEVAVANRCKIQSGNLDSPELDFQTPEYTVKPDIDPVKWESSRGIAHSYGYNQNEPEEDHLTSDQLVDSLVDIVSKNGNLLLDIGPKADGTIPEIQRQRLLDIGAWLKANGEAIYGTTYWNRAEEKGGPDDVRYTAKDATLYATALKWPGEQLTLGADLPVDHSTRITMLGSGARLSWSRDEQGRVVVNTPQEAGKHAYVFKIETPGVRSLLRTSSSLAKEIAPGRTISGELTVTNPGKRHTPATKLSLTVPQGWTATLGAPRVRPLGPGESVKVPISVSAPEGVAPAPYTLGLYQRTGRMGTTTALPLTVNRPNLSLGKPATQKSTGYDAPASRAVDGNTGGDWSAGSTTHTAEPEKQAWWQVDLGASARLDSVDVWNRLDCCADRLKDFWVMASDQPFTTDDLDQARTAPGVTAVHVGEQAGSPSKVKLPEGTRGRYVRIQLASPSNPLSLAEVQVRGSMARPNLSLGKPATQKSTGYDAPASRAVDGNTGGDWSAGSTTHTAEPEKQAWWQVDLGASARLDSVDVWNRLDCCADRLKDFWVMASDQPFTTDDLDQARTAPGVTAVHVGEQAGSPSKVKLPEGTRGRYVRIQLASPSNPLSLAEVQVRLEHHHHHHS
# Experiments:
# Assay in all cases: glycan array binding signal (z-score within array); higher = stronger binding
# Details in all cases: glycan notation: IUPAC condensed, linker removed
# [1] = target: GalNAc(b1-4)GlcNAc
# Summary of the method: (§1)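 The Consortium for Functional Glycomics database supplied 3228 glycan arrays, of which those lacking an available protein sequence were dropped. The binding signal, a within-array Z-score, was averaged across arrays of the same protein sequence and across linkers. Negative scores can be read as non-binding.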
# [2] = target: GlcA(b1-3)Gal
# Summary of the method: as §1
# [3] = target: GlcA(b1-6)Gal
# Summary of the method: as §1
# [4] = target: GlcNAc(b1-3)Gal(b1-4)GlcNAc(b1-3)Gal(b1-4)GlcNAc(b1-3)Gal(b1-4)GlcNAc(b1-2)[GlcNAc(b1-3)Gal(b1-4)GlcNAc(b1-3)Gal(b1-4)GlcNAc(b1-3)Gal(b1-4)GlcNAc(b1-6)]Man(a1-6)[GlcNAc(b1-3)Gal(b1-4)GlcNAc(b1-3)Gal(b1-4)GlcNAc(b1-3)Gal(b1-4)GlcNAc(b1-2)Man(a1-3)]Man(b1-4)GlcNAc(b1-4)[Fuc(a1-6)]GlcNAc
# Summary of the method: as §1
# [5] = target: GlcNAc(b1-3)Gal(b1-4)GlcNAc(b1-3)Gal(b1-4)GlcNAc(b1-3)Gal(b1-4)GlcNAc(b1-3)Gal(b1-4)GlcNAc(b1-2)Man(a1-3)[GlcNAc(b1-3)Gal(b1-4)GlcNAc(b1-3)Gal(b1-4)GlcNAc(b1-3)Gal(b1-4)GlcNAc(b1-3)Gal(b1-4)GlcNAc(b1-2)Man(a1-6)]Man(b1-4)GlcNAc(b1-4)[Fuc(a1-6)]GlcNAc
# Summary of the method: as §1
# [6] = target: Kdn(a2-3)Gal(b1-4)Glc
# Summary of the method: as §1
# [7] = target: Man(a1-2)Man(a1-2)Man(a1-3)Man
# Summary of the method: as §1
# [8] = target: Man(a1-2)Man(a1-3)[Man(a1-2)Man(a1-6)]Man(a1-6)[Man(a1-2)Man(a1-2)Man(a1-3)]Man(b1-4)GlcNAc(b1-4)GlcNAc
# Summary of the method: as §1
# [9] = target: Man(a1-3)[Man(a1-6)]Man
# Summary of the method: as §1
# [10] = target: Neu5Ac(a2-3)Gal(b1-3)GlcNAc(b1-6)GalNAc
# Summary of the method: as §1
# [11] = target: Neu5Ac(a2-3)Gal(b1-4)GlcNAc(b1-3)Gal(b1-4)GlcNAc(b1-2)Man(a1-3)[Neu5Ac(a2-3)Gal(b1-4)GlcNAc(b1-3)Gal(b1-4)GlcNAc(b1-2)Man(a1-6)]Man(b1-4)GlcNAc(b1-4)GlcNAc
# Summary of the method: as §1
# [12] = target: Neu5Ac(a2-3)Gal(b1-4)GlcNAc(b1-6)[Neu5Ac(a2-3)Gal(b1-3)]GalNAc
# Summary of the method: as §1
# [13] = target: Neu5Ac(a2-6)Gal(b1-3)GlcNAc(b1-3)[Gal(b1-4)GlcNAc(b1-6)]Gal(b1-4)Glc
# Summary of the method: as §1
# [14] = target: Neu5Ac(a2-6)Gal(b1-4)Glc
# Summary of the method: as §1
# [15] = target: Neu5Ac(a2-6)Gal(b1-4)GlcNAc(b1-2)Man(a1-3)Man(b1-4)GlcNAc(b1-4)GlcNAc
# Summary of the method: as §1
# [16] = target: Neu5Ac(a2-6)Gal(b1-4)GlcNAc(b1-2)[Neu5Ac(a2-6)Gal(b1-4)GlcNAc(b1-4)]Man(a1-3)[GlcNAc(b1-4)][Neu5Ac(a2-6)Gal(b1-4)GlcNAc(b1-4)Man(a1-6)]Man(b1-4)GlcNAc(b1-4)GlcNAc
# Summary of the method: as §1
# [17] = target: Neu5Ac(a2-6)Gal(b1-4)GlcNAc(b1-6)[Gal(b1-3)GlcNAc(b1-3)]Gal(b1-4)Glc
# Summary of the method: as §1
# [18] = target: Neu5Ac(a2-6)GalNAc(b1-4)GlcNAc6S
# Summary of the method: as §1
# [19] = target: Neu5Ac(a2-8)Neu5Ac(a2-3)Gal(b1-3)GalNAc(b1-4)[Neu5Ac(a2-3)]Gal(b1-4)Glc
# Summary of the method: as §1
# [20] = target: Neu5Ac(a2-8)Neu5Ac(a2-3)[GalNAc(b1-4)]Gal(b1-4)Glc
# Summary of the method: as §1
# [21] = target: Neu5Ac(a2-8)Neu5Ac(a2-8)Neu5Ac(a2-3)[GalNAc(b1-4)]Gal(b1-4)Glc
# Summary of the method: as §1
# [22] = target: Neu5Gc(a2-3)Gal(b1-4)GlcNAc(b1-3)Gal(b1-4)GlcNAc(b1-2)Man(a1-3)[Neu5Gc(a2-3)Gal(b1-4)GlcNAc(b1-3)Gal(b1-4)GlcNAc(b1-2)Man(a1-6)]Man(b1-4)GlcNAc(b1-4)GlcNAc
# Summary of the method: as §1
# [23] = target: Neu5Gc(a2-6)Gal(b1-4)GlcNAc
# Summary of the method: as §1
# [24] = target: Neu5Gc(a2-8)Neu5Gc(a2-3)Gal(b1-4)GlcNAc(b1-3)Gal(b1-4)GlcNAc
# Summary of the method: as §1
# [25] = target: Neu5Gc(b2-6)Gal(b1-4)GlcNAc
# Summary of the method: as §1
binder,measurement,setting,value
B1,glycan array binding signal (z-score),[1],-0.528
same,glycan array binding signal (z-score),[2],-0.445
same,glycan array binding signal (z-score),[3],-0.444
same,glycan array binding signal (z-score),[4],-0.512
same,glycan array binding signal (z-score),[5],1.09
same,glycan array binding signal (z-score),[6],-0.16
same,glycan array binding signal (z-score),[7],-0.582
same,glycan array binding signal (z-score),[8],-0.104
same,glycan array binding signal (z-score),[9],0.008
same,glycan array binding signal (z-score),[10],-0.493
same,glycan array binding signal (z-score),[11],0.456
same,glycan array binding signal (z-score),[12],-0.417
same,glycan array binding signal (z-score),[13],-0.585
same,glycan array binding signal (z-score),[14],-0.462
same,glycan array binding signal (z-score),[15],-0.533
same,glycan array binding signal (z-score),[16],-0.202
same,glycan array binding signal (z-score),[17],-0.507
same,glycan array binding signal (z-score),[18],-0.481
same,glycan array binding signal (z-score),[19],-0.521
same,glycan array binding signal (z-score),[20],-0.558
same,glycan array binding signal (z-score),[21],-0.388
same,glycan array binding signal (z-score),[22],0.548
same,glycan array binding signal (z-score),[23],-0.317
same,glycan array binding signal (z-score),[24],-0.268
same,glycan array binding signal (z-score),[25],-0.474
